{"source": "PubChem BioAssay", "key": {"[1]": {"assay": "CMV-driven luciferase expression suppression in HEK293 – cell-based, luminescence, dry powder, counter-screen for Pax8 inhibitor project, dose response (AID 743020;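 active = signal-lowering compounds whose fitted half-maximal concentration is at or below twice the top tested dose in every run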;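 note: HEK293 cells stably expressing the CMV luciferase reporter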)"}, "[2]": {"assay": "general cell-killing toxicity readout – plate reader, dry powder samples, cytotoxicity control for PAX8 inhibitor project, dose response (AID 743021)"}, "[3]": {"assay": "A549 cell cytotoxicity, dose response, cytotoxicity control, plate reader, cherry-pick, antagonist series (AID 743412);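 note: 0% = neutral control wells and -100% = positive control wells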"}, "[4]": {"assay": "toxicity toward HepG2 liver cells – cell-based, plate reader, cherry-pick, antagonist series, cytotoxicity control, dose response (AID 743416);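 note: 0% = neutral control wells and -100% = positive control wells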"}, "[5]": {"target": "Melanocortin receptor 4 (Homo sapiens) (UniProt P32245)", "assay": "blockade of melanocortin 4 receptor signaling – cell-based, plate reader, cherry pick, counter-screen for LGR2 antagonist project, dose response (AID 743444)"}, "[6]": {"assay": "RMG-1 ovarian cancer cell viability loss – cherry-pick, dose response (AID 687029;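 active = signal drop whose fitted half-maximal concentration is at most twice the top valid dose, in every test run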;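 note: cells exposed to compound for 96 hours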)"}, "[7]": {"assay": "IOSE-T80 viability loss, PAX8-independent line – cell-based, cherry-pick, selectivity assay for PAX8 inhibitor project, dose response (AID 687032;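 active = fitted half-maximal concentration for viability loss no higher than twice the top valid dose, in every repeat run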;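 note: cells exposed to compound for 96 h before reading; 0% = neutral control wells and -100% = 2 µM mitoxantrone kill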)"}, "[8]": {"assay": "small-molecule DNA binding by polarization – biochemical, fluorescence polarization, cherry-pick, counter-screen for EWS/Fli inhibitor project, dose response (AID 720586;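 active = fitted curve reaches a 35% signal fall AC35 below twice the sample's top valid tested dose, actives reach about 48 µM in these data; inactive = the rest, including activity in the rising direction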;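 note: 0% = neutral control median and -100% = 10 µM mitoxantrone control median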)"}, "[9]": {"assay": "IGROV1 cell killing – plate reader, dry powder samples, PAX8 inhibitor project, dose response (AID 743043);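 note: more negative means fewer viable cells or more cytotoxicity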"}, "[10]": {"assay": "OVCAR-3 cell viability loss – plate reader, dry powder samples, PAX8 inhibitor project, dose response (AID 743044)", "settings": "NIH:OVCAR-3 ovarian cancer cell viability, stronger effect = lower value; at 4.2 µM unless noted"}, "[11]": {"assay": "toxicity toward immortalized ovarian surface epithelium – cell-based, plate reader, dry powder samples, cytotoxicity control for PAX8 inhibitor project, dose response (AID 743045);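 note: 0% = neutral control median and -100% = positive control median; more negative values mean more cell killing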"}, "[12]": {"assay": "A2780 cell killing – plate reader, dry powder samples, cytotoxicity control, dose response (AID 743046);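 note: 0% = neutral control wells and -100% = cytotoxic reference compound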"}, "[13]": {"assay": "OVCAR8 cell viability loss – plate reader, dry powder samples, PAX8 project, dose response (AID 743197)"}}, "note": "For part of these data: Entries with a potency or affinity are not part of this list. Results filed as inconclusive are left out. Values without a mark were called inactive. Some of the results follow. Activity calls are given as the source filed them. Unless noted, the rule behind the calls is not given here.", "data": [{"smiles": "C[C@]12CCC3C(CCC4=CC(O)CC[C@@]43/C=N/O)C1(O)CCC2C1=CC(=O)OC1", "note": "(stereo partly specified)", "values": [{"measurement": "outcome", "setting": "[1]", "value": "inactive"}]}, {"smiles": "C[C@]12CC[C@H]3[C@@H](CC[C@]4(O)C[C@@H](O)CC[C@]34C=O)[C@@]1(O)CC[C@@H]2C1=CC(=O)OC1", "values": [{"measurement": "outcome", "setting": "[2]", "value": "inactive"}]}, {"smiles": "CNC(=O)Oc1cccc(-c2cn3cc(Cl)ccc3n2)c1", "values": [{"measurement": "outcome", "setting": "[3]", "value": "inactive"}, {"measurement": "outcome", "setting": "[4]", "value": "inactive"}]}, {"smiles": "O=c1c2ccccc2nc(/C=C/c2ccc([N+](=O)[O-])o2)n1-c1ccc(O)cc1", "values": [{"measurement": "outcome", "setting": "[5]", "value": "inactive"}]}, {"smiles": "CCC(c1nnnn1Cc1ccccc1)N1CCC(n2c(=O)[nH]c3ccccc32)CC1", "note": "(stereo unspecified)", "values": [{"measurement": "outcome", "setting": "[1]", "value": "inactive"}]}, {"smiles": "N#Cc1ccc2nc(-c3ccc(CN4CCC(n5c(=O)[nH]c6ccccc65)CC4)cc3)c(-c3ccccc3)nc2c1", "values": [{"measurement": "outcome", "setting": "[6]", "value": "inactive"}, {"measurement": "outcome", "setting": "[2]", "value": "inactive"}]}, {"smiles": "C=Cc1cc(OC)c2c(c1)c(=O)oc1c2cc(OC)c2c(O)ccc(C3OC(C)C(O)C(C)(O)C3O)c21", "note": "(stereo unspecified)", "values": [{"measurement": "outcome", "setting": "[6]", "value": "inactive"}, {"measurement": "outcome", "setting": "[2]", "value": "inactive"}]}, {"smiles": "O=c1[nH]c2ccccc2n1C1CCN(C(c2cccs2)c2nnnn2-c2ccc3c(c2)OCCO3)CC1", "note": "(stereo unspecified)", "values": [{"measurement": "outcome", "setting": "[1]", "value": "inactive"}]}, {"smiles": "CCC(C)(O)C(=O)OC1C(=O)OC2CC3C(C)=CC(=O)C(O)C3(C)C3C4(O)OCC23C1C(C)C4O", "note": "(stereo unspecified)", "values": [{"measurement": "outcome", "setting": "[1]", "value": "inactive"}, {"measurement": "outcome", "setting": "[2]", "value": "inactive"}]}, {"smiles": "CC(C)(O)/C=C/C(=O)C(C)(O)C1C(O)CC2(C)C3CC=C4C(C=C(O)C(=O)C4(C)C)C3(C)C(=O)CC12C", "note": "(stereo unspecified)", "values": [{"measurement": "outcome", "setting": "[7]", "value": "inactive"}, {"measurement": "outcome", "setting": "[2]", "value": "inactive"}]}, {"smiles": "CC1CC(C)(O)CC(C(O)CC2CC(=O)NC(=O)C2)C1=O", "note": "(stereo unspecified)", "values": [{"measurement": "outcome", "setting": "[1]", "value": "inactive"}, {"measurement": "outcome", "setting": "[2]", "value": "inactive"}]}, {"smiles": "CCCCN=C[C@]12CCC(O)CC1(O)CCC1[C@@H]2CC[C@]2(C)[C@H](C3C=CC(=O)O3)CCC12O", "note": "(stereo partly specified)", "values": [{"measurement": "outcome", "setting": "[1]", "value": "inactive"}]}, {"smiles": "CC(C)(C)n1cc(C(=O)c2ccc3ccccc3c2O)cn1", "values": [{"measurement": "outcome", "setting": "[4]", "value": "inactive"}]}, {"smiles": "CC1OC(OC2C=C3CCC4C(CCC5(C)C(c6ccc(=O)oc6)CCC45O)C3(C)CC2)C(O)C(OC2OC(CO)C(O)C(O)C2O)C1O", "note": "(stereo unspecified)", "values": [{"measurement": "outcome", "setting": "[6]", "value": "inactive"}, {"measurement": "outcome", "setting": "[2]", "value": "inactive"}]}, {"smiles": "CC12CCC(O)CC1CCC1C2CCC2(C)C(C3=CC(=O)OC3)CCC12O", "note": "(stereo unspecified)", "values": [{"measurement": "outcome", "setting": "[6]", "value": "inactive"}, {"measurement": "outcome", "setting": "[2]", "value": "inactive"}]}, {"smiles": "C[C@]12CC[C@H](O)C[C@H]1CC[C@@H]1C2CC[C@]2(C)[C@@H](C3=CC(=O)OC3)[C@@H](O)C[C@]12O", "note": "(stereo partly specified)", "values": [{"measurement": "outcome", "setting": "[8]", "value": "inactive"}]}, {"smiles": "O=C(O)c1nn(Cc2ccc(Cl)cc2Cl)c2ccccc12", "values": [{"measurement": "outcome", "setting": "[3]", "value": "inactive"}, {"measurement": "outcome", "setting": "[4]", "value": "inactive"}, {"measurement": "outcome", "setting": "[5]", "value": "inactive"}]}, {"smiles": "COC1=C(C)C(=O)C2=C(C1=O)C(CO)N1C(C#N)C3CC4C(C1C2N1CCOC41)N3C", "note": "(stereo unspecified)", "values": [{"measurement": "outcome", "setting": "[6]", "value": "inactive"}, {"measurement": "outcome", "setting": "[2]", "value": "inactive"}]}, {"smiles": "C[C@@H]1O[C@@H](O[C@@H]2C=C3CC[C@@H]4C(CC[C@]5(C)[C@@H](c6ccc(=O)oc6)CC[C@]45O)[C@@]3(C)CC2)[C@H](O)[C@H](O)[C@H]1O", "note": "(stereo partly specified)", "values": [{"measurement": "outcome", "setting": "[2]", "value": "inactive"}]}, {"smiles": "N#CC(C#N)=NNc1ccc(-n2ccc(C(F)(F)F)n2)cc1", "values": [{"measurement": "outcome", "setting": "[6]", "value": "inactive"}, {"measurement": "outcome", "setting": "[2]", "value": "inactive"}]}, {"smiles": "O=c1[nH]c2ccccc2n1C1CCN(C(c2ccccc2OC(F)(F)F)c2nnnn2Cc2ccccc2)CC1", "note": "(stereo unspecified)", "values": [{"measurement": "outcome", "setting": "[4]", "value": "inactive"}]}, {"smiles": "O=C1NC(=O)N(CCc2ccc(F)cc2)C(=O)/C1=C/C=C/c1ccccc1", "values": [{"measurement": "outcome", "setting": "[8]", "value": "inactive"}]}, {"smiles": "O=Cc1cn(Cc2cccc([N+](=O)[O-])c2)c2ccccc12", "values": [{"measurement": "outcome", "setting": "[3]", "value": "inactive"}]}, {"smiles": "COC(=O)c1ccc(NC(=O)CSc2nc3ccc(N4C(=O)C5C6C=CC(C6)C5C4=O)cc3s2)cc1", "note": "(stereo unspecified)", "values": [{"measurement": "outcome", "setting": "[3]", "value": "inactive"}]}, {"smiles": "COC(=O)C1=C(c2ccc(F)cc2OCc2ccccc2)C[C@@H]2CC[C@H]1N2C(=O)NCc1ccc(C(F)(F)F)cc1", "values": [{"measurement": "outcome", "setting": "[6]", "value": "inactive"}, {"measurement": "outcome", "setting": "[2]", "value": "inactive"}]}, {"smiles": "Clc1cccc(N2Cc3cc(-c4ccccc4)ccc3-n3nncc3C2)c1", "values": [{"measurement": "outcome", "setting": "[3]", "value": "inactive"}, {"measurement": "outcome", "setting": "[4]", "value": "inactive"}]}, {"smiles": "COc1ccc(-c2ccc([C@@H]3[C@@H](CO)N4CCCCN(C(=O)Cc5ccccc5)C[C@H]34)cc2)cc1", "values": [{"measurement": "outcome", "setting": "[1]", "value": "inactive"}, {"measurement": "outcome", "setting": "[9]", "value": "inactive"}, {"measurement": "max activity", "setting": "[10]", "value": "-18.2% [at 35 µM]"}, {"measurement": "outcome", "setting": "[11]", "value": "inactive"}, {"measurement": "outcome", "setting": "[12]", "value": "inactive"}, {"measurement": "outcome", "setting": "[13]", "value": "inactive"}]}, {"smiles": "COc1ccc(C[C@H]2NC[C@H](O)[C@H]2OC(C)=O)cc1", "values": [{"measurement": "outcome", "setting": "[6]", "value": "inactive"}, {"measurement": "outcome", "setting": "[2]", "value": "inactive"}]}, {"smiles": "CCCCCCCCCCCCn1ccc(=N)cc1", "values": [{"measurement": "outcome", "setting": "[6]", "value": "inactive"}, {"measurement": "outcome", "setting": "[2]", "value": "inactive"}]}, {"smiles": "COc1cccc(-c2nc3ccc(N4CCN(C)CC4)cc3[nH]2)c1", "values": [{"measurement": "outcome", "setting": "[4]", "value": "inactive"}]}]}
